# Screening results deposited in PubChem by National Center for Advancing Translational Sciences (NCATS).
# The list is not random: actives were taken first. Their share in the collection is about 15%.
# ALOX12 inh = inhibitors of human 12S-lipoxygenase ALOX12; 580,000 compounds, 1.1% hits; AID 1671190; P18054; purified 12hLO, xylenol orange hydroperoxide absorbance; Potency, µM (titrated, usually from 108 µM), for inactives: top-dose activity change, negative = inhibition, most hits filed as inhibitors
# Target sequence (P18054 whole entry, looked up): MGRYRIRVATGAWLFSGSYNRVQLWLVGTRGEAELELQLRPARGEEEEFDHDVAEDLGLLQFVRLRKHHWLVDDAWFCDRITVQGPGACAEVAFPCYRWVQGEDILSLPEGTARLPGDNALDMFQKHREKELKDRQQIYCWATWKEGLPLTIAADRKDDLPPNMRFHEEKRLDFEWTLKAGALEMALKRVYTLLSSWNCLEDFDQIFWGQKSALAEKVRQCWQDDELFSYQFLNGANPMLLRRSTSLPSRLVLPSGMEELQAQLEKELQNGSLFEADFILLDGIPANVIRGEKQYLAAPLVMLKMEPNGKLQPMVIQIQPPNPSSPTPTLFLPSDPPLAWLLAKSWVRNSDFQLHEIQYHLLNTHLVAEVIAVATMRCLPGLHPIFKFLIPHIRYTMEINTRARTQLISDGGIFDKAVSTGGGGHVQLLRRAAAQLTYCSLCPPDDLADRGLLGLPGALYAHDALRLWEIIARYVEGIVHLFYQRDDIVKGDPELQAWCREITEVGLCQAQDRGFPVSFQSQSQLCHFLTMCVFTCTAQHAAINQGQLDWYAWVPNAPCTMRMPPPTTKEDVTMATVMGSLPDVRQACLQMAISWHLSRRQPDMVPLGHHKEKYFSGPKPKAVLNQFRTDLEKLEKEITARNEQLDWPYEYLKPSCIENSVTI
#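 Purified human 12hLO (150 nM final) in 25 mM Hepes, 0.01% Triton X-100, pH 7.0 was preincubated 15 min at room temperature with compound. Then 40 uM arachidonic acid was added, 30 min. Hydroperoxide was read by Fe-XO absorbance ratio 573/405 nm.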
# Gal4-VP16 FLuc = inhibits Gal4-VP16 luciferase reporter, ROR gamma counter-screen; Drosophila S2 Gal4-VP16 UAS-luciferase, luminescence, 20 h; Potency, µM (highest dose often 53.6 µM), without a hit: top-dose activity, negative = inhibition, usual class: inhibitors; 310,000 compounds, 3.5% hits; AID 2546;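 further: Gal4-VP16 expression switched on by copper sulfate through the metallothionein promoter; nearly all actives have a fitted effect of over 50% in size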
# TDP1 cell noCPT = qHTS for Inhibitors of human tyrosyl-DNA phosphodiesterase 1 (TDP1): qHTS in cells in absence of CPT; DT40 Tdp1-/- hTDP1 cells, no CPT, ATP luminescence, 48 h; Potency, µM (titrated, usually from 46.2 µM), without a hit: top-dose activity change, negative = growth inhibition, actives largely listed as inhibitors; 420,000 compounds, 15% hits; further: nearly all actives have a fitted effect of over 55% in size
#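 Cells were dispensed at 400 per well, compounds added by pin tool, plates incubated ≥48 hr at 37 °C, then CellTiter-Glo added for 30 min at room temperature before luminescence reading. Line: DT40 Tdp1-/- complemented with hTDP1; camptothecin omitted.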
# RORgamma inh = ROR gamma (mouse) transcription inhibition. P51450. Drosophila S2 Gal4-RORgamma UAS-luciferase reporter, 20 h. Potency, µM (highest dose often 53.6 µM), for the others: top-dose activity change, negative = inhibition, usual class: inhibitors. 310,000 compounds, 5.4% hits; further: nearly all actives have a fitted effect of over 60% in size
#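 Luciferase reporter read in Schneider cells carrying Gal4-RORγ (mouse) and UAS-Photinus luciferase; cells given compound 1 h before 700 uM copper sulfate induction, then incubated 20 h at ambient temperature.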
# ELG1 DNA repair = inhibitors of ELG1-dependent DNA repair in HEK293T cells | HEK293T ELG1-luciferase reporter, luminescence, 16 h; DNA damage induced by 5-fluorouridine | Potency, µM (series often up to 46.1 µM), without a hit: at the top dose activity change, negative = inhibition, hits mostly inhibitors | 330,000 compounds, 2.3% hits; further: nearly all actives have a fitted effect of over 55% in size
#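 Overnight (16 hr) co-exposure of 2,000 cells/well to 5-fluorouridine and compound at 37 °C preceded detection. Luciferase was quantified via ONE-Glo luminescence; loss of signal denotes inhibition.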
# TDP1 cell CPT = growth inhibition of DT40 Tdp1-/-;hTDP1 cells with camptothecin (screen for TDP1 inhibitors); chicken DT40 Tdp1-/-;hTDP1 cells + 20 nM CPT, ATP luminescence, 48 h; AID 686979; Potency, µM (doses to about 46.2 µM), inactives show at the top dose activity change, negative = growth inhibition, hits mostly inhibitors; 420,000 compounds, 12% hits; further: nearly all actives have a fitted effect of over 55% in size
#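 Chicken DT40 Tdp1-/- cells stably complemented with human TDP1 were seeded at 400 cells/well in medium containing 20 nM camptothecin, exposed to pin-transferred compounds, and grown at 37 °C for at least 48 hr. Viability was read as ATP luminescence.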
# * marks the source's active call; other numbers are inactive results; ? = inconclusive; . = not tested or not shown; [ ] = remark or other dose. The call rests on the fitted dose curve; in most records, active means well fitted curve in the direction sought with a large enough effect; inconclusive means small, poorly fitted or top-dose-only effect, or another doubt; inactive means no such curve, though single readings can be large; an effect the other way counts as inactive or inconclusive. On the % scale 0 is the no-effect control and ±100 the full control effect; potency means the concentration at half of the fitted maximal effect.
SMILES,ALOX12 inh,Gal4-VP16 FLuc,TDP1 cell noCPT,RORgamma inh,ELG1 DNA repair,TDP1 cell CPT
O=C(NCc1ccc(F)cc1)c1ccccc1-c1ccccc1,40.8%,.,.,.,.,.
O=C(Nc1ccc(O)cc1)c1cc2n(n1)C(C(F)(F)F)CC(c1ccco1)N2 (centres undefined),0.2%,0.1%,7.31µM*,4.2%,-11.8%,9.2µM*
O=C1C2CCCCN2C(=O)N1CCCN1CCN(c2cccc(C(F)(F)F)c2)CC1 (centres undefined),?,.,-25.5%,.,.,-25.8%
CS(=O)(=O)c1ccc(NC(=O)C(c2ccccc2)c2ccccc2)cc1,-23.1%,.,.,.,.,.
COc1ccc(/C=N/NC(=O)c2ccc(COc3cccc4cccnc34)cc2)cc1O,-9.5%,10.2%,13µM*,18.7%,?,?
CCCCC(=O)Nc1ncc([N+](=O)[O-])s1,0.0%,?,-15.6%,?,-6.9%,2.1%
O=C(NN=C1CCCCCC1)c1cc(-c2ccccc2)nc2ccccc12,26.1%,12.3%,14.6µM*,?,5.2%,16.4µM*
COc1ccc(C(=O)CSc2nnc(Nc3ccccc3F)s2)c(OC)c1,9.7%,.,.,.,.,.
COc1ccc(OC)c(Nc2c3ccccc3nc3ccccc23)c1,?,?,6.51µM*,?,11.6µM*,5.17µM*
CC1=C(C(=O)N2CCOCC2)CC(CC(=O)NCCN2CCOCC2)C(=O)N1Cc1ccc(C(C)(C)C)cc1 (centres undefined),?,.,-15.9%,.,.,4.1%
CC(C)(C)/C(O)=C(/C#N)c1nc2ccccc2[nH]1,-11.8%,?,?,11.2µM*,23.1µM*,?
COc1ccccc1CNc1ccc2c(c1)CCC2,0.0%,3.2%,10.3µM*,26.0%,?,4.61µM*
C[C@H](NC(=O)C[C@@H]1CC[C@H]2[C@@H](COC[C@H](O)CN2Cc2ccc(C(F)(F)F)cc2)O1)c1ccccc1,-8.8%,.,20.6µM*,.,.,18.4µM*
CC(=O)Nc1ccc(SC2CCCCC2=O)cc1 (centres undefined),2.7%,.,.,.,.,.
CC(C)NC(=O)NNC(=O)Cn1nnc(-c2cccc(Cl)c2Cl)n1,120.7%,-29.9%,-1.2%,31.6µM*,-14.4%,1.5%
COc1ccc(-c2nc3c(c(SCC(=O)N4CCCCC4)n2)Cc2c(CO)cnc(C)c2O3)cc1,0.0%,.,1.3µM*,.,.,2.59µM*
CCOC(=O)c1ccc(NC(=O)c2c(NCc3cccs3)sc3c2CCCCC3)cc1,?,.,8.2µM*,.,.,10.3µM*
C=CCOc1ccc(CNc2nccs2)cc1OCC,0.0%,-19.7%,?,24.7%,-2.5%,?
Cc1cc2c(n1-c1ccc(C(=O)O)cc1)CCCCC2,.,-4.9%,.,-9.2%,?,.
CCN1CCN(C(=O)CN2C(=O)c3cccc4cccc2c34)CC1,15.0%,6.6%,-16.1%,-4.5%,0.7%,2.0%
CN(C)CCCN(C(=O)c1nc2ccccc2s1)c1nc2ccc(F)cc2s1,0.1%,.,5.8µM*,.,.,3.66µM*
CC(=O)N1c2ccc(S(=O)(=O)N(C)CC(=O)NCCc3ccc(Cl)cc3)cc2CC1C (centres undefined),4.6%,.,.,.,.,.
Cn1nnc(NC(=S)NC(=O)/C=C/c2ccco2)n1,?,-7.5%,2.9%,1.9%,13.5%,0.7%
Cn1cnc(S(=O)(=O)N2CCCN(CC3CCCCC3)CCNC(=O)CC2c2ccccc2)c1 (centres undefined),63.9%,.,.,.,.,.
COc1ccc(OC)c(NC(=O)CSC2=Nc3ccccc3C3=NC(CC(=O)NCc4ccc5c(c4)OCO5)C(=O)N23)c1 (centres undefined),?,.,23.1µM*,.,.,?
SMILES,ALOX12 inh,Gal4-VP16 FLuc,TDP1 cell noCPT,RORgamma inh,ELG1 DNA repair,TDP1 cell CPT
CC(OC(=O)c1cc(Br)ccc1O)C(=O)Nc1ccc(S(=O)(=O)N2CCCC2)cc1 (centres undefined),-24.2%,.,16.4µM*,.,-20.7%,?
CCCn1c(/C=C/c2ccccc2)nc2ccccc21,3.5%,?,23.1µM*,5.62µM*,?,?
COc1ccc2nc(NC(=O)CCc3ccc(OC)c(OC)c3)sc2c1,1.1%,-12.0%,?,14.3%,-4.8%,-18.6%
O=C(N/N=C/c1ccc(O)c(O)c1)NC12CC3CC(CC(C3)C1)C2,0.0%,-8.5%,14.6µM*,-17.3%,-3.6%,11.6µM*
Cc1ccc(NC(=O)Cn2nnc3sc4c(c3c2=O)CCCC4)c(C)c1,-19.3%,.,?,.,.,?
Cc1cccc(OCc2nnc(SCC(=O)Nc3ccc(C)cc3C)o2)c1,35.5µM*,.,?,.,.,-20.9%
Cc1ccc(CNC(=O)CSc2ncc(C(=O)Nc3ccccc3)c(=O)n2C)cc1,6.3%,.,14.6µM*,.,?,11.6µM*
Cc1cc(NC2CCCC2)n2nc(C)c(-c3ccccc3)c2n1,0.0%,5.0%,?,-43.6%,0.6%,?
COc1ccc(-c2c(C3=CCCCC3)oc3ccc(-c4ccc5c(c4)OCO5)cc23)cn1,?,.,14.6µM*,.,.,?
COc1cc(C2C(C(=O)Nc3ccccc3)=C(C)Nc3nnnn32)cc(OC)c1OC (centres undefined),-13.4%,.,11.6µM*,.,.,4.9%
O=C(CC1SC(=O)N(c2ccccc2)C1=O)Nc1ccccc1 (centres undefined),0.0%,?,-24.6%,?,16.9%,16.4µM*
Cc1ccc(OCCN2CCC2(C)C(=O)NCc2ccc(C(F)(F)F)cc2)cc1 (centres undefined),?,.,20.6µM*,.,.,?
O=S(=O)(c1ccccc1)c1nnn2c1nc(NC1CCCC1)c1ccccc12,-1.6%[6.33 µM],.,.,.,.,.
CCC1CCc2c(sc(NC(=O)CSc3nc(-c4ccco4)cc(C(F)(F)F)n3)c2C#N)C1 (centres undefined),-10.2%,-4.5%,-28.4%,-16.0%,?,-22.3%
COC(=O)c1ccccc1NC(=O)Cn1ccn2nc(-c3ccc(F)cc3)c(CO)c2c1=O,-13.8%,.,.,.,.,.
